Residue numbers refer to the chain shown, from its start. In all, about 16,000 sequences were measured (“ka relative to ugcaugu”: median about 0.096, highest 2% from about 0.35 on). Shown is part of a subset that was picked to be rich in the highest values.
T1: RBFOX1 RRM RbFoxmut (Fox-RRM*) (Homo sapiens, UniProt Q9NWB1 109-208, R118D;E147R;N151S;E152T)
T1 sequence: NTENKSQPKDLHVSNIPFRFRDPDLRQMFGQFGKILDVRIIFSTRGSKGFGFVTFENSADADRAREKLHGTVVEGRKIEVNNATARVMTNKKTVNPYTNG

B1: UUGGUUA (DNA:RNA)
RNA: GGGAGACCGGAAUUCAGAUUGUCCUUGGUUAUUAAAUCCCGUCGUAGCCACCA
DNA 1: CAATCTGAATTCCGGTCTCCC
DNA 2: TGGTGGCTACGACGGGATT
B2: AUGACAU (DNA:RNA)
RNA: B1 RNA with U25A, G28A, U29C, U30A, A31U
DNA 1: CAATCTGAATTCCGGTCTCCC
DNA 2: TGGTGGCTACGACGGGATT
B3: CAAGGUA (DNA:RNA)
RNA: B1 RNA with U25C, U26A, G27A, U29G
DNA 1: CAATCTGAATTCCGGTCTCCC
DNA 2: TGGTGGCTACGACGGGATT
B4: UCUUGCG (DNA:RNA)
RNA: B1 RNA with U26C, G27U, G28U, U29G, U30C, A31G
DNA 1: CAATCTGAATTCCGGTCTCCC
DNA 2: TGGTGGCTACGACGGGATT
B5: UCUAAUU (DNA:RNA)
RNA: B1 RNA with U26C, G27U, G28A, U29A, A31U
DNA 1: CAATCTGAATTCCGGTCTCCC
DNA 2: TGGTGGCTACGACGGGATT
B6: AUACAAA (DNA:RNA)
RNA: B1 RNA with U25A, G27A, G28C, U29A, U30A
DNA 1: CAATCTGAATTCCGGTCTCCC
DNA 2: TGGTGGCTACGACGGGATT
B7: GGAUCUA (DNA:RNA)
RNA: B1 RNA with U25G, U26G, G27A, G28U, U29C
DNA 1: CAATCTGAATTCCGGTCTCCC
DNA 2: TGGTGGCTACGACGGGATT
B8: GUCCCCG (DNA:RNA)
RNA: B1 RNA with U25G, G27C, G28C, U29C, U30C, A31G
DNA 1: CAATCTGAATTCCGGTCTCCC
DNA 2: TGGTGGCTACGACGGGATT
B9: UGUAUGU (DNA:RNA)
RNA: B1 RNA with U26G, G27U, G28A, U30G, A31U
DNA 1: CAATCTGAATTCCGGTCTCCC
DNA 2: TGGTGGCTACGACGGGATT
B10: CCCUGUA (DNA:RNA)
RNA: B1 RNA with U25C, U26C, G27C, G28U, U29G
DNA 1: CAATCTGAATTCCGGTCTCCC
DNA 2: TGGTGGCTACGACGGGATT
B11: CUGUGUA (DNA:RNA)
RNA: B1 RNA with U25C, G28U, U29G
DNA 1: CAATCTGAATTCCGGTCTCCC
DNA 2: TGGTGGCTACGACGGGATT
B12: UGCUAUG (DNA:RNA)
RNA: B1 RNA with U26G, G27C, G28U, U29A, A31G
DNA 1: CAATCTGAATTCCGGTCTCCC
DNA 2: TGGTGGCTACGACGGGATT
B13: GUCAUGU (DNA:RNA)
RNA: B1 RNA with U25G, G27C, G28A, U30G, A31U
DNA 1: CAATCTGAATTCCGGTCTCCC
DNA 2: TGGTGGCTACGACGGGATT
B14: UGCUAUC (DNA:RNA)
RNA: B1 RNA with U26G, G27C, G28U, U29A, A31C
DNA 1: CAATCTGAATTCCGGTCTCCC
DNA 2: TGGTGGCTACGACGGGATT
B15: CUGUAUG (DNA:RNA)
RNA: B1 RNA with U25C, G28U, U29A, A31G
DNA 1: CAATCTGAATTCCGGTCTCCC
DNA 2: TGGTGGCTACGACGGGATT
B16: CGCUAUG (DNA:RNA)
RNA: B1 RNA with U25C, U26G, G27C, G28U, U29A, A31G
DNA 1: CAATCTGAATTCCGGTCTCCC
DNA 2: TGGTGGCTACGACGGGATT
B17: UGUAGGU (DNA:RNA)
RNA: B1 RNA with U26G, G27U, G28A, U29G, U30G, A31U
DNA 1: CAATCTGAATTCCGGTCTCCC
DNA 2: TGGTGGCTACGACGGGATT
B18: GGUCAUC (DNA:RNA)
RNA: B1 RNA with U25G, U26G, G27U, G28C, U29A, A31C
DNA 1: CAATCTGAATTCCGGTCTCCC
DNA 2: TGGTGGCTACGACGGGATT
B19: GUCCUGU (DNA:RNA)
RNA: B1 RNA with U25G, G27C, G28C, U30G, A31U
DNA 1: CAATCTGAATTCCGGTCTCCC
DNA 2: TGGTGGCTACGACGGGATT
B20: GGUCAUG (DNA:RNA)
RNA: B1 RNA with U25G, U26G, G27U, G28C, U29A, A31G
DNA 1: CAATCTGAATTCCGGTCTCCC
DNA 2: TGGTGGCTACGACGGGATT
B21: CUGGUGC (DNA:RNA)
RNA: B1 RNA with U25C, U30G, A31C
DNA 1: CAATCTGAATTCCGGTCTCCC
DNA 2: TGGTGGCTACGACGGGATT
B22: CGGACCU (DNA:RNA)
RNA: B1 RNA with U25C, U26G, G28A, U29C, U30C, A31U
DNA 1: CAATCTGAATTCCGGTCTCCC
DNA 2: TGGTGGCTACGACGGGATT
B23: CGGAUAC (DNA:RNA)
RNA: B1 RNA with U25C, U26G, G28A, U30A, A31C
DNA 1: CAATCTGAATTCCGGTCTCCC
DNA 2: TGGTGGCTACGACGGGATT
B24: CUCGGCU (DNA:RNA)
RNA: B1 RNA with U25C, G27C, U29G, U30C, A31U
DNA 1: CAATCTGAATTCCGGTCTCCC
DNA 2: TGGTGGCTACGACGGGATT
B25: AGCGAAC (DNA:RNA)
RNA: B1 RNA with U25A, U26G, G27C, U29A, U30A, A31C
DNA 1: CAATCTGAATTCCGGTCTCCC
DNA 2: TGGTGGCTACGACGGGATT
B26: UCGAUAG (DNA:RNA)
RNA: B1 RNA with U26C, G28A, U30A, A31G
DNA 1: CAATCTGAATTCCGGTCTCCC
DNA 2: TGGTGGCTACGACGGGATT
B27: AGCAAGC (DNA:RNA)
RNA: GGGAGACCGGAAUUCAGAUUGUCCAGCAAGCUUAAAUCCCGUCGUAGCCACCA
DNA 1: CAATCTGAATTCCGGTCTCCC
DNA 2: TGGTGGCTACGACGGGATT
B28: GGGGAAC (DNA:RNA)
RNA: B27 RNA with A25G, C27G, A28G, G30A
DNA 1: CAATCTGAATTCCGGTCTCCC
DNA 2: TGGTGGCTACGACGGGATT
B29: GGGGGCA (DNA:RNA)
RNA: B1 RNA with U25G, U26G, U29G, U30C
DNA 1: CAATCTGAATTCCGGTCTCCC
DNA 2: TGGTGGCTACGACGGGATT
B30: GGCAUUU (DNA:RNA)
RNA: B27 RNA with A25G, A29U, G30U, C31U
DNA 1: CAATCTGAATTCCGGTCTCCC
DNA 2: TGGTGGCTACGACGGGATT
B31: AUGUCGU (DNA:RNA)
RNA: B27 RNA with G26U, C27G, A28U, A29C, C31U
DNA 1: CAATCTGAATTCCGGTCTCCC
DNA 2: TGGTGGCTACGACGGGATT
B32: AGGCAUG (DNA:RNA)
RNA: B27 RNA with C27G, A28C, G30U, C31G
DNA 1: CAATCTGAATTCCGGTCTCCC
DNA 2: TGGTGGCTACGACGGGATT
B33: CGGCAUA (DNA:RNA)
RNA: B1 RNA with U25C, U26G, G28C, U29A
DNA 1: CAATCTGAATTCCGGTCTCCC
DNA 2: TGGTGGCTACGACGGGATT
B34: GGGCAUG (DNA:RNA)
RNA: B27 RNA with A25G, C27G, A28C, G30U, C31G
DNA 1: CAATCTGAATTCCGGTCTCCC
DNA 2: TGGTGGCTACGACGGGATT
B35: AGGCAUC (DNA:RNA)
RNA: B27 RNA with C27G, A28C, G30U
DNA 1: CAATCTGAATTCCGGTCTCCC
DNA 2: TGGTGGCTACGACGGGATT
B36: ACCGGCA (DNA:RNA)
RNA: B27 RNA with G26C, A28G, A29G, G30C, C31A
DNA 1: CAATCTGAATTCCGGTCTCCC
DNA 2: TGGTGGCTACGACGGGATT
B37: CGGCAUG (DNA:RNA)
RNA: B27 RNA with A25C, C27G, A28C, G30U, C31G
DNA 1: CAATCTGAATTCCGGTCTCCC
DNA 2: TGGTGGCTACGACGGGATT
B38: GGGCAUA (DNA:RNA)
RNA: B1 RNA with U25G, U26G, G28C, U29A
DNA 1: CAATCTGAATTCCGGTCTCCC
DNA 2: TGGTGGCTACGACGGGATT
B39: GGCAUGU (DNA:RNA)
RNA: B27 RNA with A25G, A29U, C31U
DNA 1: CAATCTGAATTCCGGTCTCCC
DNA 2: TGGTGGCTACGACGGGATT
B40: AGGCAUA (DNA:RNA)
RNA: B27 RNA with C27G, A28C, G30U, C31A
DNA 1: CAATCTGAATTCCGGTCTCCC
DNA 2: TGGTGGCTACGACGGGATT

Biological target: T1, RBFOX1 RRM RbFoxmut (Fox-RRM*)
Experiment: EMSA; HiTS-Eq, 1 nM pool, 10 min; buffer printed only for the single-RNA assays: 10 mM Tris pH 7.5, 150 mM NaCl, 3.4 mM EDTA, 0.001% NP-40, 30 C
Settings: tags: His6 N-terminal (pET28a); label: 5' 32P
Summary of the method: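 These values rest on relative association constants, computed from read-count changes of each RNA species versus the control reaction and normalised to the cognate motif. Reads came from free RNA recovered by 8% native PAGE after purified RbFox RRM (wild type or mutant) at increasing concentrations was equilibrated for 10 min in 50 µL with 1 nM of a 5′-radiolabelled pool with 7 randomized nucleotides and DNA-annealed flanks.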

Binder	binding signal
B1	0.155 KA relative to UGCAUGU
B2	0.0668 KA relative to UGCAUGU
B3	0.124 KA relative to UGCAUGU
B4	0.168 KA relative to UGCAUGU
B5	0.0829 KA relative to UGCAUGU
B6	0.0876 KA relative to UGCAUGU
B7	0.154 KA relative to UGCAUGU
B8	0.0635 KA relative to UGCAUGU
B9	0.914 KA relative to UGCAUGU
B10	0.201 KA relative to UGCAUGU
B11	0.281 KA relative to UGCAUGU
B12	0.863 KA relative to UGCAUGU
B13	0.288 KA relative to UGCAUGU
B14	0.255 KA relative to UGCAUGU
B15	1.11 KA relative to UGCAUGU
B16	0.184 KA relative to UGCAUGU
B17	0.126 KA relative to UGCAUGU
B18	0.152 KA relative to UGCAUGU
B19	0.135 KA relative to UGCAUGU
B20	0.512 KA relative to UGCAUGU

Binder	binding signal
B21	0.0874 KA relative to UGCAUGU
B22	0.0739 KA relative to UGCAUGU
B23	0.0884 KA relative to UGCAUGU
B24	0.0859 KA relative to UGCAUGU
B25	0.0784 KA relative to UGCAUGU
B26	0.1 KA relative to UGCAUGU
B27	0.0622 KA relative to UGCAUGU
B28	0.0664 KA relative to UGCAUGU
B29	0.128 KA relative to UGCAUGU
B30	0.0782 KA relative to UGCAUGU
B31	0.137 KA relative to UGCAUGU
B32	0.799 KA relative to UGCAUGU
B33	0.108 KA relative to UGCAUGU
B34	1.23 KA relative to UGCAUGU
B35	0.222 KA relative to UGCAUGU
B36	0.1 KA relative to UGCAUGU
B37	0.998 KA relative to UGCAUGU
B38	0.134 KA relative to UGCAUGU
B39	0.834 KA relative to UGCAUGU
B40	0.11 KA relative to UGCAUGU
